Measurements as given in the supplement of paper PMC6555819.

Assays:
Assay in all cases: PBM binding z-score (relative to random genomic background probes); higher = stronger binding; sequences stand for … in GC…GCGATTGACAGCGTAGAATGAAGG
[1] = system: FXR:RXRa (NR concentration 270 nM, RXRa partner concentration 90 nM)
How it was run: (§1)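 Scanned fluorescence from custom Agilent 4×180K protein-binding microarrays was regression-normalized. Binding z-scores use random background probes as reference. Ligand-free nuclear receptor dimers were incubated on the arrays for 1 h and detected with antibodies against each partner (one per run).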

[2] = system: LXRa:RXRa (NR concentration 270 nM, RXRa partner concentration 90 nM)
How it was run: as §1

[3] = system: LXRa homodimer (NR concentration 270 nM)
How it was run: as §1

[4] = system: LXRb homodimer (NR concentration 270 nM)
How it was run: as §1

[5] = system: PPARa:RXRa (NR concentration 270 nM, RXRa partner concentration 90 nM)
How it was run: as §1

[6] = system: PPARg:RXRa (NR concentration 180 nM, RXRa partner concentration 90 nM)
How it was run: as §1

[7] = system: PPARg:RXRa 270nM:90nM, anti-RXR (NR concentration 270 nM, RXRa partner concentration 90 nM)
How it was run: as §1

[8] = system: PPARg:RXRa 30nM:10nM, anti-RXR (NR concentration 30 nM, RXRa partner concentration 10 nM)
How it was run: as §1

[9] = system: PPARg:RXRa 90nM:30nM, anti-RXR (NR concentration 90 nM, RXRa partner concentration 30 nM)
How it was run: as §1

[10] = system: LXRb:RXRa (NR concentration 270 nM, RXRa partner concentration 90 nM)
How it was run: as §1

Row | Sequence | PBM binding z-score [1] | PBM binding z-score [2] | PBM binding z-score [3] | PBM binding z-score [4] | PBM binding z-score [5] | PBM binding z-score [6] | PBM binding z-score [7] | PBM binding z-score [8] | PBM binding z-score [9] | PBM binding z-score [10]
1 | CCTTACGGGTCACTTACAGGTTATAGCATTTGGA | 4.84 | 4.49 | 0.907 | 0.66 | 4.62 | 3.07 | 3.73 | 1.27 | 2.84 | 
2 | ATCGAAAGGTCGACGAGGTGAGAATACACCGTTT | 5.1 | 3.9 | 0.0731 | 0.224 | 4.87 | 3.21 | 3.7 | 1.25 | 2.26 | 
3 | TCGAGTAGGTTACGGGGGCGTTCAGGGATGAAGA | 1.63 | 2.21 | 0.585 |  |  | 4.72 | 4.75 | 2.93 | 3.91 | 4.83
4 | CCTACAGGGCCAAGGTCATTGATCAGTCAAAGCA | 3.24 | 3.38 | 0.911 | -0.2 | 3.78 | 2.72 | 3.94 | 1.45 | 3.32 | 
5 | ATATGTAGGTTATCGGGTCATTCATTTTGCGCAT | 3.17 | 3.12 | 1.9 | 1.4 | 5.09 | 7.3 | 6.11 | 3.77 | 5.76 | 
6 | CCTAGTGGGTCAGGAGGTCACACACCGGATATGA | 4.27 | 4.06 | 1.62 | 0.0765 | 5.31 | 7.91 | 6.77 | 4.29 | 6.31 | 
7 | ACTCGGGGGACAAAGGTCAGAGCTACGCCAGTGA | 5.78 | 5.7 | 2.14 | 5.96 | 6.14 | 9.31 | 8.33 | 8.12 | 9.68 | 
8 | GCTTACGGGTCAAAAGTTATAGCATGAATAGAAT | 5.09 | 3.43 | 0.0533 | 0.409 | 5.64 | 6.49 | 6.55 | 4.03 | 6.2 | 
9 | TCTAGTTGGTCACGGGGGTCACACACGACGGGTA | 5.12 | 4.95 | 2.06 | 9.37 | 5.15 | 5.57 | 6.09 | 4.82 | 5.65 | 
10 | TATACAGGATCAAAGGCCAGAGTACGAATGTCGA | 0.361 | 0.271 | -0.0452 | 0.483 | 1.33 | 2.37 | 3.11 | 1.85 | 2.92 | 
11 | ACTAGTTGGTCAGCTGGGGTCACACACAATTCGG | 3.81 | 3.01 | 0.525 | 0.369 | 4.47 | 2.37 | 3.06 | 0.707 | 2.36 | 
12 | CCTAGTTGGTCAGGGGGTCACACACCGGATATGA | 4.51 | 4.01 | 1.32 | 7.75 | 5.36 | 5.04 | 5.76 | 2.89 | 4.92 | 
13 | CCTTACGGGTCACTGACAGCTTATAGCATTTGGA | 5.14 | 3.38 | 0.0209 | -0.0269 | 4.99 | 4.12 | 4.15 | 1.74 | 3.11 | 
14 | CCTTACGGGTCACTCAAGGTTATAGCATCGGAGT | 5.96 | 7.83 | 3.32 | -0.133 | 4.73 | 3.97 | 4.48 | 1.55 | 3.36 | 
15 | CCTACTGGGCCATTCAGAGGTCACTGATCATATG | 1.98 | 3.26 | 4.37 | 0.018 | 3.77 | 2.57 | 3.18 | 0.819 | 2.14 | 
16 | GATACAGGGTCAAGGCCAGAGTACGCGTATTGAT | 6.67 | 4.16 | 0.173 | -0.282 | 5.44 | 5.85 | 5.43 | 2.04 | 4.11 | 
17 | ACTCGGAGGACAAAGGTAAGAGCTACGCCAGTGA | -0.107 | -0.113 | -0.383 | -0.762 | 1.12 | 2.52 | 3.87 | 1.74 | 3.83 | 
18 | GCTGCTAGGTCAGGTTGGTCAGCTAACGGGTACG | 1.01 | 0.656 | -0.0662 | -0.325 | 1.52 | 0.389 | 0.622 | -0.261 | 0.176 | 
19 | ACTTACGGGTCAACGACGTTATAGCACGCGTATA | 6.03 | 3.91 | 0.144 | 0.83 | 5.66 | 5.3 | 5.09 | 1.83 | 3.59 | 
20 | CCTACTGGGCCATTAAGAGGTCATTGATCATATG | 2.62 | 4.19 | 6.58 | 0.0638 | 3.94 | 2.19 | 3.06 | 0.745 | 2 | 
21 | GCTTACGGGTCAAAGGTTAAAGCATGAATAGAAT | 7.68 | 6.08 | 0.955 | 0.412 | 7.2 | 11.8 | 9.59 | 9.12 | 10.3 | 
22 | CCTACTGGGCCATTCAGAGGTCATCGATCATATG | 2.91 | 4.22 | 6.05 | 0.293 | 4.19 | 2.51 | 3.01 | 1.49 | 2.37 | 
23 | CGTCAAAGTTAAAGGTAACGTAACAGAAAGCAGC | 0.0396 | 0.253 | -0.0511 | -0.0705 | 1.46 | 1.59 | 2.59 | 0.527 | 1.65 | 
24 | CCTACTGGGCAAAAAAGGTCATTGATGCCGATAA | 3.26 | 4.69 | 3.15 | -0.0939 | 4.85 | 1.45 | 2.78 | 0.775 | 1.99 | 

Row | Sequence | PBM binding z-score [1] | PBM binding z-score [2] | PBM binding z-score [3] | PBM binding z-score [4] | PBM binding z-score [5] | PBM binding z-score [6] | PBM binding z-score [7] | PBM binding z-score [8] | PBM binding z-score [9] | PBM binding z-score [10]
25 | ACTAGTTGGTCAGCTGAGGTCACACAAAATTCGG | 4.18 | 3.22 | 2.26 | 0.719 | 3.85 | 1.45 | 2.46 | 0.399 | 1.64 | 
26 | CCTACTGGGCCACGAAAGGTGATTGATTCAGTGA | -0.0481 | 0.0469 | -0.496 | -0.883 | 1.75 | 2.08 | 1.68 | 0.232 | 0.958 | 
27 | AGAATGAGGTTACCAAAGATCAGTGAAACGCTTG | 1.73 | 6.11 | 0.0874 | -0.00616 | 3.4 | 2.6 | 2.57 | 1.19 | 2.06 | 
28 | AGTCAAAGTTCATCAAGGTAACGTAAGATATGCT | 6.08 | 5.78 | 4.24 | 1.31 | 4.64 | 6.46 | 6.38 | 3.52 | 5.75 | 
29 | CGTCAAAGTTCAAGGTAAAGTAACAGAAAGCAGC | 5.75 | 5.37 | 2.35 | 0.837 | 4.4 | 4.51 | 5.07 | 2.5 | 3.89 | 
30 | TCTAGCTGGTCACGGAGGTCACACACGACGGGTA | 3.41 | 3.79 | 2.37 | 0.0556 | 3.88 | 3.35 | 3.83 | 2.33 | 3.14 | 
31 | AGAATGGGGTTATTAAGATCAGGGAATTGCGGTC | 3.03 | 2.77 | 0.597 | 2.14 | 4.48 | 3.31 | 3.5 | 1.26 | 2.65 | 
32 | CCTACTGGGCCGAGGTCATTGATCAGTCAAAGCA | 4.08 | 3.71 | 1.15 | -0.228 | 3.96 | 3.02 | 3.38 | 0.749 | 2.52 | 
33 | CCTACTGGGCCACTCAGAGGTCATTGATCATATG | 2.81 | 4.09 | 4.52 | 0.238 | 3.98 | 3.57 | 3.49 | 1.52 | 2.96 | 
34 | CGTCCAAGGTAAATGCTAGGTCAGTGAAAGCATT | 0.57 | 1.38 | 0.935 | -0.419 | 0.673 | -0.228 | -0.117 | -0.486 | -0.493 | 
35 | CAAACTAGGCCAAGGTCAAAGTCGGTTTGTGCCA | 4.09 | 3.76 | 2.16 | 0.128 | 4.79 | 6.27 | 6.01 | 3.89 | 5.74 | 
36 | CGTCAAAGTTCATGGTAACGTAACAGAAAGCAGC | 6.57 | 5.67 | 3.17 | 1.2 | 4.95 | 5.02 | 5.36 | 2.39 | 4.08 | 
37 | CCTTACGGGTCAAGGTTATACCACGGGTGGTACG | 5.46 | 3.7 | 0.309 | 0.0291 | 4.99 | 4.6 | 4.47 | 1.63 | 3.83 | 
38 | TCTAGTTGGTCAAAGGTCAAACACTCGAAATGCG | 6.51 | 6.59 | 5.24 | 2.77 | 6.82 | 11.2 | 10.3 | 9.94 | 11 | 
39 | ATGGAAAGGTCGTGAGGTGAGTATACAGAAAGGC | 5.97 | 4.01 | 0.412 | 1.01 | 5.3 | 4.74 | 4.66 | 1.89 | 3.12 | 
40 | ACTCGGAGGACAAAGGTGAGAGCTACGCCAGTGA | 0.567 | 0.58 | -0.14 | -0.434 | 2.81 | 4.53 | 5.16 | 3.49 | 5.42 | 
41 | ATCGAAAGGTCGAGTTGAGTATAGAGAAAGGGAA | 4.54 | 3.84 | 0.29 | 1.04 | 4.32 | 2.44 | 2.9 | 0.961 | 2.07 | 
42 | TAGCCTAGGTCATGCGGGTCAGTATAGTGTCGGC | 4.39 | 3.93 | 1.06 | 0.0417 | 4.05 | 2.77 | 3.43 | 0.354 | 2.32 | 
43 | CACACTAGGTCAAAGGTCAAAGTCGAGCCAACCA | 8.41 | 7.68 | 6.65 | 3.73 | 7.75 | 13.9 | 11.2 | 14 | 14 | 
44 | CCTAGTTGGTCAAGGTCACGCACGCTATAGGTAC | 4.95 | 4.55 | 2.22 | 0.524 | 4.31 | 3.69 | 4.15 | 1.96 | 3 | 
45 | CCTACTGGGCCACGAAAGGGCATTGATTCAGTGA | -0.208 | 0.621 | -0.166 | -1.21 | 1.7 | 1.78 | 1.95 | 0.197 | 0.806 | 
46 | CCTAGATGGTCAGGAGGTCACACACCGGATATGA | 3.84 | 3.42 | 2 | 0.565 | 4.14 | 3.01 | 3.58 | 1.24 | 2.41 | 
47 | CTTAGTTGGTCAGGAGGTCACACACCGGATATGA | 3.89 | 3.72 | 2.38 | 0.947 | 4.35 | 4.41 | 4.69 | 2.41 | 4.39 | 
48 | TTACCAAGGTGAACTGAGGTCGTTGATCCAACTC | 3.33 | 4.31 | 1.34 | -0.359 | 3.46 | 2.14 | 2.3 | 0.857 | 1.7 | 
